Assay results published in PubChem BioAssay (Tox21).
Several values for one entry are separate records, joined by “and”; a condition that tells them apart may be missing. Equal entries are not always repeated. Results filed as inconclusive are left out. A call without a number means that no potency is given here. Where a structure was tested more than once in an assay, its records may differ in their call. Activity calls are given as the source filed them. Unless noted, calls follow the shape of the dose curve; as a rule, active = well fitted curve in the direction sought with a large enough effect in the repeat runs; inconclusive = weak or mixed curves; inactive = no such curve, though single readings can be large; an effect the other way counts as inactive or inconclusive.

What was measured:
[1] = qHTS assay to identify small molecule antagonists of the estrogen receptor alpha (ER-alpha) signaling pathway using the BG1 cell line in the presence of 0.1 nM 17-beta-estradiol - cell viability counter screen (AID 1259241); also: nearly all actives have a fitted effect of over 40% in size
In short: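 Estradiol-stimulated (0.1 nM) VM7Luc4E2 cells exposed to compounds 22 hr; viability measured by fluorescence of cleaved CellTiter-Fluor substrate after 30 min.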

[2] = qHTS assay to identify small molecule antagonists of the androgen receptor (AR) signaling pathway using the MDA cell line in the presence of 0.5 nM R1881 - cell viability counter screen (AID 1259242); also: nearly all actives have a fitted effect of over 45% in size
In short: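 Viability of MDA-kb2 cells was multiplexed with the luciferase AR readout; after 16 hr with compounds and R1881 at 0.5 nM final, CellTiter-Fluor fluorescence was recorded.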

[3] = biological target: Androgen receptor (Homo sapiens) (UniProt P10275); experiment: qHTS assay to identify small molecule antagonists of the androgen receptor (AR) signaling pathway using the MDA cell line in the presence of 0.5 nM R1881 (AID 1259243); also: nearly all actives have a fitted effect of over 50% in size; also: potency is read from the fitted curve at half-maximal effect
Sequence of Androgen receptor (Homo sapiens) (P10275 whole entry, looked up): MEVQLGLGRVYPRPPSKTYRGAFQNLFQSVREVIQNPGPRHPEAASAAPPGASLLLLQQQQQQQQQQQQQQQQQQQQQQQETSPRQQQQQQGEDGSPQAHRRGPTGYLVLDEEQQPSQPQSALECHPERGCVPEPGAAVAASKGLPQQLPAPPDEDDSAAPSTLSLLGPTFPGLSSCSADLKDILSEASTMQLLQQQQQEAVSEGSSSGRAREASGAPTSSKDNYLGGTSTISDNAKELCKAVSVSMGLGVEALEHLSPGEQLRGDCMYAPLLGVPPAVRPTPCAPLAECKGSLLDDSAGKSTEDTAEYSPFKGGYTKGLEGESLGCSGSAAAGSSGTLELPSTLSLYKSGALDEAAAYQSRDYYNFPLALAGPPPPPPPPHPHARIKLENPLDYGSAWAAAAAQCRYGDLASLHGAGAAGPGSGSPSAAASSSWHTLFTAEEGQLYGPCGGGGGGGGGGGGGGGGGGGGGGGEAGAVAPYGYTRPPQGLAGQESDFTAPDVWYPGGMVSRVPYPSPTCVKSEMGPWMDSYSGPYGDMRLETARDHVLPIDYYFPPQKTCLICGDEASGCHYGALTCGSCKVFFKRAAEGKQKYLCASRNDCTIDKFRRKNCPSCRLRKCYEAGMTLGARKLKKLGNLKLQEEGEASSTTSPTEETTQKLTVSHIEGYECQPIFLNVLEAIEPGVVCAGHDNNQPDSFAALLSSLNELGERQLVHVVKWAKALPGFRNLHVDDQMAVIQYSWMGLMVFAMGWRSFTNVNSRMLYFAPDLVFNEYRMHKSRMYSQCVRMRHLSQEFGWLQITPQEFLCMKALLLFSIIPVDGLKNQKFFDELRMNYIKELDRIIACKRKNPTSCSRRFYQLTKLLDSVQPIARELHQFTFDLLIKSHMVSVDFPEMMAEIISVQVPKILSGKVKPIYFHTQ
In short: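 Reporter cells cultured without CO2 receive test chemicals, then 0.5 nM R1881 final; after 16 hr at 37C, ONE-Glo is added and light output recorded.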

[4] = qHTS assay to identify small molecule HDAC inhibitors - cell viability counter screen (AID 1259365); also: series mostly up to about 92 µM; nearly all actives have a fitted effect of over 50% in size
In short: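 After overnight seeding at 1,500 cells per well, wild-type HCT-116 cultures took up compounds in DMSO for 2hr at 37 C. Viable cell content came from luminescence with CellTiter-Glo.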

[5] = qHTS assay to identify small molecule agonists of the sonic hedgehog signaling (Shh) pathway - cell viability counter screen (AID 1259366); also: nearly all actives have a fitted effect of over 50% in size; also: potency is read from the fitted curve at half-maximal effect
In short: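 Same-well cytotoxicity read. Gli1-Luc reporter 3T3 cells; compounds 24hr, 37C/5% CO2; CellTiter-Fluor fluorescence.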

[6] = qHTS assay to identify small molecule antagonists of the sonic hedgehog signaling (Shh) pathway - cell viability counter screen (AID 1259367); also: nearly all actives have a fitted effect of over 55% in size; also: potency is read from the fitted curve at half-maximal effect
In short: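 NIH/3T3-derived Gli1-Luc reporter cells, 2,000/well, plated 4 hr before compound addition, then stimulated with conditioned medium for 24 hr at 37C. Viability measured in the same wells by CellTiter-Fluor fluorescence, reagent added at 23 hr for 1 hr.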

[7] = qHTS assay to identify small molecule agonists of the sonic hedgehog signaling (Shh) pathway (AID 1259368; calls by dose curve;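 also: NIH/3T3-derived 3T3Gli1-Luc cells carrying a stable Gli1-driven firefly luciferase reporter; series mostly up to about 92 µM; nearly all actives have a fitted effect of over 15% in size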)
In short: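 A Gli1 transcriptional response element controlled firefly luciferase in 3T3Gli1-Luc cells. Compounds and a positive control were added 4 hr after plating, and cells were incubated a further 24 hr at 37 C before luminescence detection.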

[8] = qHTS assay to identify small molecule antagonists of the sonic hedgehog signaling (Shh) pathway (AID 1259369; calls by dose curve; also: nearly all actives have a fitted effect of over 45% in size; also: potency is read from the fitted curve at half-maximal effect)
In short: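 For antagonist detection, the reporter line received test compounds together with conditioned medium, incubated 24hr at 37 C, 5% CO2, then luminescence was recorded following 30min room-temperature luciferase reagent incubation.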

[9] = biological target: Estrogen receptor beta (Homo sapiens) (UniProt Q92731); experiment: qHTS assay to identify small molecule agonists of the estrogen receptor beta (ER-beta) signaling pathway (AID 1259377; active = well fitted activation curve with a large enough effect in the signal ratio in the repeat runs, not every such curve was filed as active; the % refers to the signal ratio)
Sequence of Estrogen receptor beta (Homo sapiens) (Q92731 whole entry, looked up): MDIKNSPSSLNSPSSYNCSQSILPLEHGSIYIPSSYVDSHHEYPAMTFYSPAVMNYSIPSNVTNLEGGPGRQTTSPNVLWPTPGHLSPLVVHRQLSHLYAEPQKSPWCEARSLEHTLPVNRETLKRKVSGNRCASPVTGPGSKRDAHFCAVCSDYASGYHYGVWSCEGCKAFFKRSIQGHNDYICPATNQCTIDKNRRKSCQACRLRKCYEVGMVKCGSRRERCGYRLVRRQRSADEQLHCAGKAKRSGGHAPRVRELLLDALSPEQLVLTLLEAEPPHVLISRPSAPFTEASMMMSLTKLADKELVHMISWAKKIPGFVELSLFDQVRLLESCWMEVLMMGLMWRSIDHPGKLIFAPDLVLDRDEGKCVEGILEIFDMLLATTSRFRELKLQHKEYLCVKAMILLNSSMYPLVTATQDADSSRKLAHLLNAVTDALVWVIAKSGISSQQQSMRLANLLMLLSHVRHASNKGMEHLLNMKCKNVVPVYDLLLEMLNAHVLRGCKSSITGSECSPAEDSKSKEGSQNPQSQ
In short: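 Read-out: beta-lactamase FRET fluorescence. Cell line: ER-beta-UAS-bla HEK293T in 2% charcoal-stripped FBS. Exposure: 16 hr at 37C. Substrate step: 2 h at room temperature.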

[10] = biological target: Estrogen receptor beta (Homo sapiens) (UniProt Q92731); experiment: qHTS assay to identify small molecule antagonists of the estrogen receptor beta (ER-beta) signaling pathway (AID 1259378; active = well fitted inhibition curve with a large enough effect in the signal ratio in the repeat runs, not every such curve was filed as active; the % refers to the signal ratio; also: potency is read from the fitted curve at half-maximal effect)
In short: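 ER-beta-UAS-bla HEK293T cells in 2% charcoal-stripped FBS medium treated with compound plus 1nM final 17-beta-estradiol for 16 hr at 37C. Beta-lactamase reporter read by FRET substrate fluorescence after 2 hours at room temperature.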

[11] = qHTS assay to identify small molecule agonists of the androgen receptor (AR) signaling pathway in the presence of an antagonist - cell viability counter screen (AID 1259379); also: nearly all actives have a fitted effect of over 25% in size; also: potency is read from the fitted curve at half-maximal effect
In short: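 Seed MDA-kb2 at 3,000 cells/well; incubate 5 hr, 37C, 0% CO2. Add nilutamide to 3.0uM final, then pin compounds at 15 concentrations. Incubate 16 hr. Add CellTiter-Fluor at 15 hr, read fluorescence after 1 hr.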

[12] = qHTS assay to identify small molecule agonists of the estrogen receptor beta (ER-beta) signaling pathway - cell viability counter screen (AID 1259380); also: nearly all actives have a fitted effect of over 30% in size; also: potency is read from the fitted curve at half-maximal effect
In short: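 CellTiter-Glo read, 30 min RT, same wells as bla assay; cells ER-beta-UAS-bla HEK293T; 16 hr compound, 37C; medium 2% charcoal-stripped FBS.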

[13] = biological target: Androgen receptor (Homo sapiens) (UniProt P10275); experiment: qHTS assay to identify small molecule agonists of the androgen receptor (AR) signaling pathway in the presence of an antagonist (AID 1259381; calls by dose curve; also: nearly all actives have a fitted effect of over 15% in size)
In short: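 Test compounds at 15 concentrations were incubated for 16hr with MDA-kb2 reporter cells in presence of 3.0uM nilutamide (final). Signal: ONE-Glo luciferase luminescence.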

[14] = qHTS assay to identify small molecule antagonists of the estrogen receptor beta (ER-beta) signaling pathway - cell viability counter screen (AID 1259382); also: nearly all actives have a fitted effect of over 55% in size; also: potency is read from the fitted curve at half-maximal effect
In short: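 In this multiplexed counter screen, cells were seeded at 2,000 per well in medium with 2% charcoal-stripped FBS and incubated 6 hr before compound and 1nM final E2 were added. Sixteen hours later, ATP-based luminescence reported viability.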

[15] = qHTS assay to identify small molecule agonists or antagonists of the thyroid stimulating hormone receptor (TSHR) signaling pathway - wild type cell line counter screen (AID 1259384; calls by dose curve)
In short: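 Wild-type Hek293 cells, 800/well, 18 h at 37C, then compound with Ro20-1724 for 30 min RT. cAMP by HTRF (cAMP-d2/anti-cAMP cryptate), 1 h RT, fluorescence read. 15 concentrations, triplicates.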

[16] = biological target: Thyrotropin receptor (Homo sapiens) (UniProt P16473); experiment: qHTS assay to identify small molecule antagonists of the thyroid stimulating hormone receptor (TSHR) signaling pathway (AID 1259385; calls by dose curve; also: nearly all actives have a fitted effect of over 20% in size)
Sequence of Thyrotropin receptor (Homo sapiens) (P16473 whole entry, looked up): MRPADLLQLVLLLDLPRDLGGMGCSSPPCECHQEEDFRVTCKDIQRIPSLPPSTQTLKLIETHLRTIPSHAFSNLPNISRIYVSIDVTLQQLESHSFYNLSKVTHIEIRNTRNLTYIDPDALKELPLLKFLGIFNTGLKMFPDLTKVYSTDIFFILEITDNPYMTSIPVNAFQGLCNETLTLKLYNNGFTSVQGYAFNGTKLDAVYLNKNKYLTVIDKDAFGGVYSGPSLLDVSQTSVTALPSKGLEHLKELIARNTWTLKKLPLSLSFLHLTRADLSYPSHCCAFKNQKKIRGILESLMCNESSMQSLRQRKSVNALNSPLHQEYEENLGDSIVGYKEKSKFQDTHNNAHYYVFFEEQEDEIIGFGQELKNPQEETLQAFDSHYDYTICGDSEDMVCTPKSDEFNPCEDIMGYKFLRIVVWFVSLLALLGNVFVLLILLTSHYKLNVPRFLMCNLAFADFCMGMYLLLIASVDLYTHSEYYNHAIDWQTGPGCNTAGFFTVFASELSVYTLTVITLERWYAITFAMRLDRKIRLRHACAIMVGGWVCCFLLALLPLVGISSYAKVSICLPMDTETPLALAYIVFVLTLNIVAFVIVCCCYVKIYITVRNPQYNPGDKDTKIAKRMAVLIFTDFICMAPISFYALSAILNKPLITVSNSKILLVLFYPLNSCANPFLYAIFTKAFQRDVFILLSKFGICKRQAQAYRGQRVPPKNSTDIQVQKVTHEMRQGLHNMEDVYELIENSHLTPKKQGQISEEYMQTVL
In short: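 TSHR-HEK293 cells (800/well) plated 18 h, then compounds with Ro20-1724 and TSH at 1.5 ng/mL final, 30 min at room temperature. cAMP quantified by HTRF (cAMP-d2/anti-cAMP-cryptate, 1 h); 15 concentrations in triplicate.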

[17] = biological target: Estrogen receptor (Homo sapiens) (UniProt P03372); experiment: qHTS assay to identify small molecule antagonists of the estrogen receptor alpha (ER-alpha) signaling pathway using the BG1 cell line in the presence of 0.1 nM 17-beta-estradiol (AID 1259244); also: nearly all actives have a fitted effect of over 50% in size; also: potency is read from the fitted curve at half-maximal effect
Sequence of Estrogen receptor (Homo sapiens) (P03372 whole entry, looked up): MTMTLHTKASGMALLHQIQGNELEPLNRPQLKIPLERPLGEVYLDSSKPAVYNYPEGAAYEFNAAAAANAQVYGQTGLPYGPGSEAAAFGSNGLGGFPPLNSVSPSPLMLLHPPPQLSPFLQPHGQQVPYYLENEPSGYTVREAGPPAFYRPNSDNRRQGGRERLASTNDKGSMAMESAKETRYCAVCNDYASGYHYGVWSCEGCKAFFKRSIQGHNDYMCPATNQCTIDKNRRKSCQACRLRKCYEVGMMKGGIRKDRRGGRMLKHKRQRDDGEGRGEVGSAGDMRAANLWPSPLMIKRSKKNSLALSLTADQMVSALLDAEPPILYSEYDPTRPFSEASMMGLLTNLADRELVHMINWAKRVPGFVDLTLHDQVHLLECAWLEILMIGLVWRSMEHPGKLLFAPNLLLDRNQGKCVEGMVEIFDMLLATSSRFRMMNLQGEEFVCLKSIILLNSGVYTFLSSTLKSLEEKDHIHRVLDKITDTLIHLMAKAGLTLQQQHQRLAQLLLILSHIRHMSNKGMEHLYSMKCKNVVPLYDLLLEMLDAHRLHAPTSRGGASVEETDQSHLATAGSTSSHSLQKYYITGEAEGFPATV
In short: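 Estradiol at 0.1 nM (final) stimulates the endogenous ER-alpha of VM7Luc4E2 cells carrying an ERE-driven luciferase; compounds are co-incubated 22 h at 37C and luciferase output quantified by luminescence.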

[18] = qHTS assay to identify small molecule phospholipidosis (PLD) inducers (AID 1259344; active = well fitted curve in the direction sought with a large enough effect; an effect the other way counts as inactive or inconclusive; also: potency is read from the fitted curve at half-maximal effect)
In short: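 HepG2 cells, 900/well, treated with compound plus LipidTOX Red for 24 h at 37 C; amiodarone positive and DMSO negative controls. Fixed with paraformaldehyde/Hoechst, then high-content imaging scored LipidTOX pit count and integrated intensity per well and per cell.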

[19] = qHTS assay to identify small molecule HDAC inhibitors (AID 1259364); also: potency is read from the fitted curve at half-maximal effect;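 also: wild-type HCT-116 cells with endogenous class I/II HDAC activity; nearly all actives have a fitted effect of over 45% in size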
In short: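 Read-out: luminescence of HDAC-Glo I/II reagent, 30 min RT, reflecting class I/II deacetylase activity in whole HCT-116 cells pre-exposed 2 h to DMSO-dissolved compounds.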

[20] = biological target: Estrogen receptor (Homo sapiens) (UniProt P03372); experiment: qHTS assay to identify small molecule agonists of the estrogen receptor alpha (ER-alpha) signaling pathway in the presence of an antagonist (AID 1259383; calls by dose curve; also: top concentration of the series differs between compounds; nearly all actives have a fitted effect of over 15% in size)
In short: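 Stably transfected VM7Luc4E2 reporter cells, kept 5 days in charcoal-stripped serum, received ICI-182,780 at 10.0nM final before compound addition. Following 22hr incubation at 37C and 5% CO2, luciferase signal was read by luminescence.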

Structure (SMILES)	Potency [1]	Potency [2]	Potency [3]	outcome [4]	Potency [5]	Potency [6]	outcome [7]	Potency [8]	outcome [9]	Potency [10]	Potency [11]	Potency [12]	outcome [13]	Potency [14]	Potency [15]	outcome [16]	Potency [17]	Potency [18]	Potency [19]	Potency [20]
COc1ccc(O)cc1	inactive	inactive	inactive	inactive	inactive	inactive	inactive	21.7 µM (active)	inactive	inactive	inactive	inactive	inactive	inactive	inactive	inactive				
CCOC(=O)C(C)(C)Oc1ccc(Cl)cc1	inactive	inactive		inactive	inactive	inactive	inactive	inactive	inactive	inactive	inactive	inactive		inactive	inactive	inactive	inactive	inactive	inactive	inactive
COC(=O)c1ccc(O)cc1	inactive	inactive		inactive	inactive	inactive	inactive	inactive	inactive	inactive	inactive	inactive		inactive	inactive	inactive	inactive	inactive		inactive
C1CNCCN1	inactive	inactive		inactive	inactive	inactive	inactive	5.61 µM (active) and inactive	inactive	inactive	inactive	inactive		inactive	inactive	inactive	inactive	inactive		inactive
CCn1cc(C(=O)O)c(=O)c2ccc(C)nc21	inactive	inactive		inactive	inactive	inactive	inactive	inactive	inactive	inactive	inactive	inactive		inactive	inactive	inactive	inactive	inactive		inactive
O=C(O)CCCCC1CCSS1 (stereo not drawn)	inactive	inactive		inactive	inactive	inactive	inactive	inactive	inactive	inactive	inactive	inactive		inactive	inactive	inactive	inactive	inactive		inactive
CC(C)(C)CC(C)(C)c1ccc(O)c(-n2nc3ccccc3n2)c1	inactive	inactive		inactive	inactive	inactive	inactive	inactive	inactive	inactive	inactive	27.7 µM (active)		inactive	inactive	inactive	inactive	inactive		inactive
NC(=O)OCC(COC(N)=O)c1ccccc1	inactive	inactive	inactive	inactive	inactive	inactive	inactive	inactive			inactive	inactive	inactive	inactive	inactive	inactive	inactive	inactive		inactive
NCCNc1cccc2ccccc12	inactive	inactive	68.5 µM (active) and inactive	inactive	61.1 µM (active) and inactive	inactive	inactive	61.1 µM (active) and 37.6 µM (active) and inactive			54.4 µM (active) and 59.6 µM (active) and inactive	54.4 µM (active) and 59.6 µM (active)	inactive	24.3 µM (active) and 59.6 µM (active) and inactive					inactive	
C[C@]12CC[C@@H]3c4ccc(O)cc4C[C@@H](CCCCCCCCCS(=O)CCCC(F)(F)C(F)(F)F)[C@H]3[C@@H]1CC[C@@H]2O (stereo partly drawn)	inactive	inactive	8.41 µM (active)	inactive	inactive	inactive	inactive	inactive	inactive		inactive	9.68 µM (active) and 14.3 µM (active) and 8.41 µM (active)	inactive		inactive	inactive				
Oc1cccc(O)c1	inactive	inactive		inactive	inactive	inactive	inactive	inactive	inactive	inactive	inactive	inactive		inactive	inactive	inactive	inactive	inactive		inactive
CC(O)COc1ccccc1 (stereo not drawn)	inactive	inactive	inactive	inactive	inactive	inactive	inactive	inactive	inactive	inactive	inactive	inactive	inactive	inactive	inactive	inactive			inactive	
COc1cc(C=O)ccc1O	inactive	inactive	inactive	inactive	inactive	inactive	inactive	inactive	inactive	inactive	inactive	inactive	inactive	inactive	inactive	inactive	inactive		inactive	inactive
c1ccc2[nH]c(-c3cscn3)nc2c1	inactive	inactive	inactive	inactive	inactive	inactive	inactive	inactive	inactive	inactive	inactive	inactive	inactive	inactive	inactive	inactive	inactive		9.75 µM (active) and 486 nM (active) and 1.19 µM (active)	inactive
O=c1c(-c2ccc(O)cc2)coc2cc(O)cc(O)c12	inactive	inactive	inactive	inactive	inactive	inactive	inactive	10.7 µM (active)			inactive	13.7 µM (active)	inactive	inactive	inactive	inactive		inactive	8.49 µM (active) and 6.86 µM (active) and 9.44 µM (active)	
Cc1cccc(C)c1O	inactive	inactive	inactive	inactive	inactive	inactive	inactive	inactive	inactive	inactive	inactive	inactive	inactive	inactive			inactive			inactive
COCCOCCOC	inactive	inactive	inactive	inactive	inactive	inactive	inactive	inactive	inactive	inactive	inactive	inactive	inactive	inactive	inactive	inactive	inactive		inactive	inactive
CC1=NN(c2ccccc2)C(=O)C1	inactive	inactive		inactive	inactive	inactive	inactive	inactive	inactive	inactive	inactive	inactive		inactive	inactive	inactive	inactive	inactive		inactive
Cc1cccc(Nc2cc(Cl)nc(SCC(=O)O)n2)c1C	inactive	inactive	inactive	inactive	inactive	inactive	inactive	inactive			inactive	inactive	inactive	inactive	inactive	inactive	inactive		inactive	inactive
COc1cc2c(c(OC)c1OC)-c1ccc(OC)c(=O)cc1[C@@H](NC(C)=O)CC2	inactive	inactive	inactive	inactive	inactive	inactive and 48.6 nM (active) and 376 nM (active)	inactive	1.7 nM (active) and 2.4 nM (active)	inactive	inactive	inactive	27 µM (active) and inactive	inactive	inactive			27 µM (active)	0.708 µM (active)	inactive	inactive
CC(=O)Oc1ccccc1C(=O)O	inactive	inactive	inactive	inactive	inactive	inactive	inactive	inactive	inactive	inactive	inactive	inactive	inactive	inactive	inactive	inactive	inactive	inactive		inactive
COc1cc(O)c(C(=O)c2ccccc2)cc1S(=O)(=O)O	inactive	inactive	inactive	inactive	inactive	inactive	inactive	inactive	inactive	inactive	inactive	inactive	inactive	inactive	inactive	inactive	inactive		inactive	inactive
CCCCCCCCCCCCCC(=O)OC(C)C	inactive	inactive	inactive	inactive	inactive	inactive	inactive	inactive	inactive	inactive	inactive	inactive	inactive	inactive	inactive	inactive	inactive			inactive
COc1ccc(C(=O)c2ccccc2)c(O)c1	inactive	inactive	15.1 µM (active) and 27.3 µM (active) and 21.1 µM (active)	inactive	inactive	inactive	inactive	inactive	inactive	inactive	inactive	inactive	inactive	inactive	inactive	inactive	inactive			inactive
O=C1OC(c2ccc(O)cc2)(c2ccc(O)cc2)c2ccccc21	inactive	inactive	48.6 µM (active) and inactive	inactive	inactive	54.1 µM (active) and inactive	inactive	3.83 µM (active) and 38.6 µM (active) and inactive		15.4 µM (active)	inactive	54.1 µM (active) and inactive	inactive	inactive	inactive	inactive		inactive	inactive	
CC(=O)c1ccc(S(=O)(=O)NC(=O)NC2CCCCC2)cc1	inactive	inactive	inactive	inactive	inactive	inactive	inactive	inactive	inactive	inactive	inactive	inactive	inactive	inactive	inactive	inactive	inactive	inactive		inactive
